The panel holds about 79,000 compounds, 15% with a hit somewhere; the sample as a whole holds those more often. The source made the active and inactive calls. Cut-off read from the data, not from the text of the source: active = growth inhibition above about 70%; inactive = the rest.
Key:
[1] = NCI Yeast Anticancer Drug Screen. Data for the rad50 strain (AID 155);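 note: 0% = growth of vehicle-only cultures of the same strain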; conditions: S. cerevisiae rad50 strain growth inhibition; at 50.0 µM; hits give high values
How it was run: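 Readout: growth inhibition relative to vehicle-treated cultures. Compound exposure was carried out in a genetically defined yeast strain deficient in DNA damage repair.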

[2] = NCI Yeast Anticancer Drug Screen. Data for the mec2-1 strain (AID 157); conditions: S. cerevisiae mec2-1 strain, at 50.0 µM, hits give high values
How it was run: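 Strain: mec2-1 (DNA repair/cell cycle alteration). Compound exposure, then growth measured; inhibition expressed relative to vehicle.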

[3] = NCI Yeast Anticancer Drug Screen. Data for the sgs1 mgt1 strain (AID 161);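 note: 0% = growth of cultures given vehicle only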; conditions: S. cerevisiae sgs1 mgt1 strain, at 50.0 µM, hits give high values
How it was run: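 Test agents were incubated with a DNA-repair-mutant yeast strain. Growth was then read and compared against vehicle-treated controls.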

[4] = NCI Yeast Anticancer Drug Screen. Data for the cln2 rad14 strain (AID 165);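 note: 0% = growth equal to vehicle treated cultures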; conditions: S. cerevisiae cln2 rad14 strain, at 50.0 µM, hits give high values
How it was run: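 Compounds are applied to the cln2 rad14 yeast strain, and growth is then compared with that of vehicle-treated cultures to give inhibition.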

[5] = NCI Yeast Anticancer Drug Screen. Data for the bub3 strain (AID 167); conditions: S. cerevisiae bub3 mutant strain, at 50.0 µM, hits give high values
How it was run: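 Readout: yeast growth inhibition, expressed relative to vehicle-only wells. The test organism is a mutant strain from a panel with lesions in DNA repair or checkpoint genes.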

[6] = NCI Yeast Anticancer Drug Screen. Data for the mlh1 rad18 strain (AID 175); conditions: S. cerevisiae mlh1 rad18 strain growth inhibition; at 50.0 µM; hits give high values
How it was run: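 Read-out is yeast growth inhibition, calculated against vehicle-only controls. The compound was applied to a strain engineered with DNA damage repair alterations.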

Measured: growth inhibition

NC(=O)c1cn(C2OC(CO)C(O)C2O)c2nc(N)nc(N)c2c1=O (stereo not given)
inactive: [1] 19% | [2] 19.4% | [3] 14.3% | [4] 3.9% | [5] 23.1% | [6] 45.1%

COC1CC(NC(C)=O)C(OC(=O)c2ccccc2)C(CBr)O1 (stereo not given)
inactive: [1] 17.6% | [2] 1.4% | [3] 2.45% | [4] 15.2% | [5] -1.8% | [6] 19.6%

CCOC(=O)[C@H]1CSC[C@@H](C(=O)OC)N1
inactive: [1] -13.6% | [2] -4.7% | [3] -10.6% | [4] 4.45% | [5] 5.15% | [6] -4.9%

CCOC(=O)C(CC(c1ccc2c(c1)OCO2)C(C(=O)N(C(C)C)C(C)C)[N+](=O)[O-])C(=O)OCC (stereo not given)
inactive: [1] 54.9% | [2] 21.4% | [3] 60.5% | [4] 16.2% | [5] 11.8% | [6] 26.4%

Cc1ccc(C(=O)c2ccc(O)cc2)cc1
inactive: [1] -25.4% | [2] -7.65% | [3] -6.5% | [4] -21.8% | [5] -7.6% | [6] -14.2%

O=C(O)CSc1nc2ccc(N3C(=O)C4C5C=CC(C5)C4C3=O)cc2s1 (stereo not given)
inactive: [1] 29.4% | [2] -2.65% | [3] -2.5% | [4] 11.3% | [5] -2.5% | [6] 6.15%

O=C1/C(=C\c2ccccn2)c2ccccc2N1Cc1ccccc1
inactive: [1] 7.6% | [2] 1.25% | [3] 8.75% | [4] 16.9% | [5] 11.2% | [6] 22.3%

O=C1CSC(c2ccc(Cl)c([N+](=O)[O-])c2)N1c1nncs1 (stereo not given)
inactive: [1] 7.9% | [2] 4.6% | [3] 24.2% | [4] 12.7% | [5] 10% | [6] 25.1%

CC(C)[C@@H]1CC[C@@H](C)C[C@H]1OC(=O)c1c2n(c3ccccc13)C[C@H]1OC(C)(C)O[C@@H]21
inactive: [1] 5.15% | [2] -6.65% | [3] 7.4% | [4] 22.9% | [5] 15.2% | [6] -46.2%

Cc1ccc(S(=O)NOCc2ccccc2)cc1 (stereo not given)
inactive: [1] 3.25% | [2] 16.4% | [3] 5.3% | [4] 11.4% | [5] 11.1% | [6] 51%

CCOc1nc(N)nc(C)c1N=Nc1ccccc1OC
inactive: [1] 12.7% | [2] 9.05% | [3] 14.4% | [4] 35.9% | [5] 11.5% | [6] 13.5%

COC(=O)N1N=C(c2ccccc2)C(C(=O)OC)(C(=O)OC)c2ccccc21
inactive: [1] 45.7% | [2] 11.9% | [3] 24.6% | [4] 16.6% | [5] 20.2% | [6] 36.8%

O=C(CC(C(=O)c1ccsc1)c1cccs1)c1ccsc1 (stereo not given)
inactive: [1] -11.2% | [2] -19.2% | [3] 18.6% | [4] 24.5% | [5] 28.9% | [6] 3%

CCCC(N)C(=O)NC(Cc1c[nH]c2ccccc12)C(=O)O (stereo not given)
inactive: [1] -23.9% | [2] -6.65% | [3] -12% | [4] -0.3% | [5] 0.9% | [6] 2.05%

Cc1ccccc1NC(=S)N1CCOCC1
inactive: [1] -4.55% | [2] 14.4% | [3] -10.8% | [4] -68.6% | [5] 14.2% | [6] -6.35%

CCC(c1ccc(OC)cc1)c1cc2c(cc1OCC(=O)O)OCO2 (stereo not given)
inactive: [1] 36.6% | [2] 55.2% | [3] 57.1% | [4] 53.9% | [5] 44.5% | [6] 65.5%

O=C(CCl)OCC(CCl)OC(=O)CCl (stereo not given)
inactive: [1] -3.6% | [2] 29.1% | [3] 37.1% | [4] -15.2% | [5] 41.6% | [6] 0.6%

O=C1c2c(ccc3c2CCCC3)CC12Cc1ccccc1C2
inactive: [1] 8.9% | [2] -4.45% | [3] 9.25% | [4] -2.75% | [5] 4.8% | [6] 4.7%

Cl/C(=C\c1ccccc1)c1ccccc1
inactive: [1] 20.4% | [2] -6.55% | [3] -5.7% | [4] -42.5% | [5] 7.7% | [6] -6.55%

CC(=O)NNC(=S)/N=C/c1c(C)[nH]n(-c2ccccc2)c1=O
inactive: [1] 4.6% | [2] -7.95% | [3] -22.1% | [4] 2.65% | [5] -6.85% | [6] 17.6%

CCCCCNc1ncnc2c1cnn2C
inactive: [1] 7.6% | [2] 0.6% | [3] -1.35% | [4] -12.4% | [5] 22.6% | [6] -0.4%

Cc1cc(Br)c2c(c1N)C(=O)c1ccccc1C2=O
inactive: [1] 23.6% | [2] 35% | [3] 31.4% | [4] -7.75% | [5] 7.1% | [6] 15.6%

O=C1C=C(c2ccccc2)CC1
inactive: [1] -17.8% | [2] 2.55% | [3] -6.05% | [4] 8.4% | [5] 13.1% | [6] 0.95%

COCn1ccnc1C(=O)c1ccccc1
inactive: [1] -11.4% | [2] -13.8% | [3] -9.65% | [4] -27.1% | [5] -7.25% | [6] -5.15%

C=COS(=O)O
inactive: [1] -0.65% | [2] -3.45% | [3] -4.85% | [4] -6.7% | [5] 12.3% | [6] -0.15%

CCCCc1c2c(nc3c1CCc1cc4cc5c(nc4nc1-3)-c1nc3c(c(CCCC)c1CC5)CCCC3)CCCC2
inactive: [1] 7.5% | [2] 24.9% | [3] 16.1% | [4] -45.7% | [5] 9.95% | [6] 29.4%

CCOc1ccccc1NC(=O)C(=O)Cc1nc2ccccc2s1
inactive: [1] -2.65% | [2] 6.1% | [3] -2% | [4] -6.75% | [5] -0.75% | [6] 2.9%

C=Cc1ccc(C)[n+](C[Si](C)(C)O[Si](C)(C)C)c1
inactive: [1] -7.75% | [2] -39% | [3] -8.95% | [4] 19.4% | [5] -22.9% | [6] -20.7%

C(=N\NC1=NCCCN1)/c1ccc2ccccc2c1
inactive: [1] 4.45% | [2] 1.65% | [3] -13.8% | [4] -28.4% | [5] 0.05% | [6] 1.15%

S=c1nc[nH]c2c1cnn2-c1ccccc1
inactive: [1] 5.6% | [2] 19.6% | [3] 54.4% | [4] -13.2% | [5] -7.3% | [6] 40.2%

CP(=O)(CCSc1ccccc1)c1ccccc1 (stereo not given)
inactive: [1] -12.5% | [2] -20.5% | [3] -0.85% | [4] 23.6% | [5] -10.7% | [6] -21.1%

O=C(O)CCCc1ccc(Oc2ccccc2)cc1
inactive: [1] -6.05% | [2] -15.3% | [3] 22% | [4] -8.85% | [5] -5% | [6] -6.6%

O=C(O)CCC(C(=O)O)N1C(=O)C2C3CCC(C3)C2C1=O (stereo not given)
inactive: [1] -26% | [2] -33.9% | [3] -36.2% | [4] -16% | [5] -24.9% | [6] -5.45%

Cc1ncc(CO)c(/C=N/NC(=O)c2ccncc2)c1O
inactive: [1] 14.3% | [2] 9.4% | [3] 11.7% | [4] -35.5% | [5] 15.8% | [6] 17.6%

c1ccc2c3c([nH]c2c1)C1(CCCCC1)c1c([nH]c2ccccc12)C31CCCCC1
inactive: [1] -19.6% | [2] 2.2% | [3] -8.9% | [4] 9.9% | [5] -20.4% | [6] -10.9%

CCC1CN2CCc3c([nH]c4ccccc34)[C@@](C(=O)OC)(c3cc4c(cc3OC)N(C)C3C(O)(C(=O)OC)C(C(=O)OC)C5(CC)C=CCN6CCC43C65)C[C@@H](C2)[C@@H]1C(C)(C)C (stereo not given in full)
inactive: [1] -6.3% | [2] -10% | [3] -9% | [4] -13.6% | [5] -36.3% | [6] -72.7%

N#CCCN(CCC#N)c1ccc(C=Nc2ccc(F)cc2)cc1
inactive: [1] 20% | [2] 9.65% | [3] 11.9% | [4] 15.8% | [5] 18.5% | [6] 45.2%

O=C1OCCC1=P(c1ccccc1)(c1ccccc1)c1ccccc1
inactive: [1] -5.6% | [2] -30.9% | [3] 6.9% | [4] 9.45% | [5] -7.4% | [6] -4.85%

O=C(c1ccccc1)N1OCCCc2ccccc21
inactive: [1] 17.5% | [2] 7.9% | [3] 19.2% | [4] 2.7% | [5] 13.3% | [6] 20.4%

O=C(CSc1nnc(-c2ccc(N=Cc3ccc(Cl)cc3)cc2)o1)Nc1ccc([N+](=O)[O-])cc1
inactive: [1] 14.7% | [2] -7.65% | [3] 14.7% | [4] -53.8% | [5] -11.3% | [6] 14.9%
